PubChem BioAssay (NCI)
Compounds without any hit were thinned out: in the full panel of roughly 83,000, 20% have a hit.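 48-hour exposure, single concentration, 96-well plates; percent growth endpoint where 0 means no net growth. Active: below 10.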 Activity calls are given as the source filed them.

Assays:
Experiment in all cases: NCI-60 one-dose screen, 48 h (100 = growth as untreated, 0 = no growth, -100 = all killed)
Details in all cases: 10 µM unless noted
SK-MEL-2 melanoma = test system: SK-MEL-2 melanoma
EKVX NSCLC = test system: EKVX NSCLC
SN12C renal = test system: SN12C renal
UO-31 renal = test system: UO-31 renal
TK-10 renal = test system: TK-10 renal
ACHN renal = test system: ACHN renal
CAKI-1 renal = test system: CAKI-1 renal
A498 renal = test system: A498 renal
CCRF-CEM leukemia = test system: CCRF-CEM leukemia
MOLT-4 leukemia = test system: MOLT-4 leukemia

Measured: growth

CN(CCC(=O)c1ccccc1)CCC(=O)c1ccccc1
inactive: SK-MEL-2 melanoma 91% | EKVX NSCLC 103% | SN12C renal 82.5% | UO-31 renal 77.1% | TK-10 renal 88.8% | ACHN renal 107% | CAKI-1 renal 90.7% | A498 renal 78.9% | CCRF-CEM leukemia 80.6% | MOLT-4 leukemia 94.5%

CCN(CC)CCCOc1ccc2ncnc(Nc3ccc(Oc4cccc(C(F)(F)F)c4)c(Cl)c3)c2c1
inactive: EKVX NSCLC 23.4% | SN12C renal 47.1% | TK-10 renal 25.7% | A498 renal 21.3%
active: SK-MEL-2 melanoma -14.7% | UO-31 renal 0.274% | ACHN renal -13.4% | CAKI-1 renal -24.4% | CCRF-CEM leukemia 1.81% | MOLT-4 leukemia 0.414%

COc1ccc2c(c1)/C(=N/c1n[nH]c(=S)s1)C(=O)N2
inactive: SK-MEL-2 melanoma 105% | EKVX NSCLC 98.6% | SN12C renal 97.8% | UO-31 renal 74.3% | TK-10 renal 115% | ACHN renal 83.6% | CAKI-1 renal 78.4% | A498 renal 89.9% | CCRF-CEM leukemia 44.5% | MOLT-4 leukemia 76.2%

NS(=O)(=O)c1ccc(C(=O)NN2C(=O)c3c(Br)c(Br)c(Br)c(Br)c3C2=O)cc1
inactive: SK-MEL-2 melanoma 99% | EKVX NSCLC 99.7% | SN12C renal 97.6% | UO-31 renal 81.7% | TK-10 renal 112% | ACHN renal 106% | CAKI-1 renal 88% | A498 renal 81.7% | CCRF-CEM leukemia 101% | MOLT-4 leukemia 100%

COc1cc(OC)c2sc(-c3ccc(-n4cncc4-c4cc(OC)c(OC)c(OC)c4)cc3)nc2c1
inactive: SK-MEL-2 melanoma 55.4% | EKVX NSCLC 58.7% | SN12C renal 68.7% | UO-31 renal 41% | TK-10 renal 66.1% | ACHN renal 70.2% | CAKI-1 renal 24.3% | A498 renal 48.5% | CCRF-CEM leukemia 56.6% | MOLT-4 leukemia 32.1%

CC(=O)c1sc2sc(C(C)=O)c(C)c2c1C
inactive: SK-MEL-2 melanoma 107% | EKVX NSCLC 42.8% | SN12C renal 98% | UO-31 renal 88.4% | TK-10 renal 74.9% | ACHN renal 98.9% | CAKI-1 renal 86.4% | CCRF-CEM leukemia 63.6% | MOLT-4 leukemia 85.5%
active: A498 renal -82.4%

O=C(Nc1ccccc1[N+](=O)[O-])c1ccc(Cl)c(Cl)c1
inactive: SK-MEL-2 melanoma 95.6% | EKVX NSCLC 85.3% | SN12C renal 94.7% | UO-31 renal 71.1% | TK-10 renal 124% | ACHN renal 94.7% | CAKI-1 renal 92.8% | A498 renal 58.7% | CCRF-CEM leukemia 106% | MOLT-4 leukemia 96.7%

CCN1CCN(CC(=O)Nc2ccc(-c3cn4c(n3)sc3cc(Oc5ccnc(C(=O)NC)c5)ccc34)cc2)CC1
inactive: SK-MEL-2 melanoma 42.5% | EKVX NSCLC 100% | SN12C renal 85.9% | UO-31 renal 60.1% | TK-10 renal 89.5% | ACHN renal 73.2% | CAKI-1 renal 67.4% | A498 renal 81.8% | CCRF-CEM leukemia 44.9% | MOLT-4 leukemia 60.6%

C#CC#CC#CC#CC#CC#CC#CC#CC[C@@H]1OC[C@@H](COC(=O)O[C@@H](C(=O)O[C@H]2C[C@@]3(O)[C@@H](OC(=O)c4ccccc4)[C@@H]4[C@]5(OC(C)=O)CO[C@@H]5C[C@H](O)[C@@]4(C)C(=O)[C@H](OC(C)=O)C(=C2C)C3(C)C)[C@@H](NC(=O)c2ccccc2)c2ccccc2)O1
active: CCRF-CEM leukemia 6.05% | MOLT-4 leukemia 9.3%
inactive: SK-MEL-2 melanoma 105% | EKVX NSCLC 35.2% | SN12C renal 21.4% | UO-31 renal 35.2% | TK-10 renal 123% | ACHN renal 26.5% | CAKI-1 renal 81.3% | A498 renal 52.9%

O=C(N/N=C\c1ccccc1S(=O)(=O)O)N/N=C/c1ccccc1S(=O)(=O)O
inactive: SK-MEL-2 melanoma 99.8% | EKVX NSCLC 102% | SN12C renal 102% | UO-31 renal 92.5% | TK-10 renal 100% | ACHN renal 98.7% | CAKI-1 renal 88.7% | A498 renal 101% | CCRF-CEM leukemia 102% | MOLT-4 leukemia 92.3%

COc1ccc(C(=O)Cn2c(C(=O)c3ccc(OC)cc3)nc3ccccc32)cc1
inactive: SK-MEL-2 melanoma 88.4% | EKVX NSCLC 73.3% | SN12C renal 41% | UO-31 renal 35.4% | TK-10 renal 51.5% | ACHN renal 43.8% | CAKI-1 renal 25.4% | A498 renal 34.2% | MOLT-4 leukemia 15.6%
active: CCRF-CEM leukemia 0.632%

COc1ccc(/C=C(/c2ccccc2)[N+](=O)[O-])c(OC)c1
inactive: EKVX NSCLC 36.2% | A498 renal 51.5%
active: SK-MEL-2 melanoma -6.4% | SN12C renal -20.5% | UO-31 renal -97.6% | TK-10 renal -26% | ACHN renal -72.4% | CAKI-1 renal -25.5% | CCRF-CEM leukemia 7.93% | MOLT-4 leukemia 6.93%

[2H]C([2H])([2H])Oc1ccc(F)cc1/C=C/C(=O)/C=C(O)/C=C/c1cc(F)ccc1OC([2H])([2H])[2H]
inactive: SK-MEL-2 melanoma 98.2% | EKVX NSCLC 107% | SN12C renal 90.7% | UO-31 renal 91.5% | TK-10 renal 121% | ACHN renal 106% | CAKI-1 renal 93.6% | A498 renal 99.4% | CCRF-CEM leukemia 86.9% | MOLT-4 leukemia 75.1%
